Pf growth 48h = inhibits P. falciparum growth in the first generation, 48 h; P. falciparum luciferase growth in erythrocytes, 48 h; Potency, µM (doses to about 28.7 µM), usual class: inhibitors; 310,000 tested, 5.9% active
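Growth was read as firefly luciferase luminescence after a 48 h, 37 C, 5% CO2 exposure of compounds to reporter-bearing P. falciparum cultures (0.1% parasitemia, 2% hematocrit final) in Albumax-supplemented RPMI 1640.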
HCV inh = blocks hepatitis C virus | Huh7.5.1 HCVcc-Cre infection, luciferase reporter, 44 h | 340,000 tested, 3.4% active | Potency, µM (doses to about 41.8 µM), usual class: inhibitors
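Seed cells (1,000/well) for 4 h; treat with compound and infect with HCVcc-Cre, moi about 0.5. Incubate 44 h, then detect luciferase activity.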
HCMV antiviral = human cytomegalovirus inhibition | 410,000 tested, 4.5% active | HFF cells, HCMV-luciferase reporter, 72 h; stronger effect = lower value | activity change, negative = inhibition, % at 57.5 µM | AID 1259415; in the data active means activity change below about -60%; inconclusive means no clear call, values can overlap the other calls; inactive means above about -39%
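Screen run at 2 compound doses on HFFs infected with reporter HCMV, MOI 1 PFU/cell. Luciferase activity from cell lysates at 72 h post infection gave inhibition relative to buffer-only and Salinomycin wells.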
Pf growth 96h = P. falciparum growth inhibition at 96 hour, primary screen for plastid delayed-death inhibitors; P. falciparum luciferase reporter growth, 96 h; Potency, µM (top dose mostly 28.7 µM), usual class: inhibitors; 320,000 tested, 6.9% active
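Compounds incubated with erythrocytes infected by luciferase-expressing P. falciparum (2% hematocrit, 0.05% parasitemia final) for 96 hours, 37 C in 5% CO2. Growth inhibition scored as decreased luciferase luminescence.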
Hits are given with their value; . = inactive; ? = inconclusive; / = no result given. Hits are enriched below; roughly 13% of the tested compounds scored in any of these assays. Unless noted, the call rests on the fitted dose curve; in most records, active means well fitted inhibition curve with a large enough effect; inconclusive means small, poorly fitted or top-dose-only effect, or another doubt; inactive means no such curve, though single readings can be large or run the other way.

SMILES	Pf growth 48h	HCV inh	HCMV antiviral	Pf growth 96h
Cc1ccc(S(=O)(=O)N2CCOCC2)cc1C(=O)N1c2ccccc2Sc2ccccc21	?	10µM	.	/
O=C(Nc1cc(Cl)cc(Cl)c1)c1ccc(F)c(S(=O)(=O)N2CCc3ccccc32)c1	/	/	-96.1	/
O=C(c1ccccc1)N1CCN(Cc2ccc3c(c2)OCO3)CC1	.	.	.	.
CCOc1ccc(N2CC(C(=O)Nc3ccc(F)cc3F)CC2=O)cc1 (centres undefined)	.	.	-101.6	9.28µM
O=C(Nc1ccc2nc(SCC(=O)N3CCCC3)sc2c1)c1ccccc1F	/	/	.	/
C=CCn1c(=N)n(CC(=O)OC)c2ccccc21	.	.	.	12µM
COC(=O)c1c(-c2ccccc2)noc1-c1ccccc1	/	?	.	/
COc1ccc(OC)c(N/C(N)=N/c2nc(C)cc(C)n2)c1	.	?	.	.
O=C(CC1N=C2c3ccccc3N=C(SCc3ccccc3Cl)N2C1=O)NCc1cccs1 (centres undefined)	/	/	.	/
CCOC(=O)[C@@H]1[C@H]2COc3ccc(Br)cc3[C@H]2N2C(=O)N(c3ccc(C(F)(F)F)cc3)C(=O)[C@]12C	/	.	-76	/
CCOC(=O)C1=CCN(S(=O)(=O)c2ccc(C)cc2)C1c1cccc(C)c1 (centres undefined)	/	/	.	/
COCc1c(C#N)c(NCc2cc(OC)c(OC)c(OC)c2)nc(C)c1[N+](=O)[O-]	.	11µM	.	.
CC(C)(C)c1cc(CCC(=O)N2CCCC2)cc(C(C)(C)C)c1O	.	.	.	.
Cc1ccc(NC(=O)c2ccc3c(=O)n4nc(Nc5ccccc5C)sc4nc3c2)cc1C	/	/	.	/
O=C(CCCN1C(=O)/C(=C/c2ccccc2)SC1=S)N1CCOCC1	?	.	-97	.
COC(=O)c1c(C)[nH]c(C(=O)OCC(=O)N(CC(C)C)c2c(N)n(Cc3ccccc3)c(=O)[nH]c2=O)c1C	?	?	.	?
CCc1cc(=O)oc2c(C)c(OC(C)C(=O)NC3CC(C)(C)NC(C)(C)C3)ccc12 (centres undefined)	?	.	.	?
COc1cc(C(=O)N2CCN(c3ncnc4sc(C)c(C)c34)CC2)cc(OC)c1OC	?	5.62µM	-79.4	.
O=C(CSc1ccccc1)NCCCc1ccccc1	.	.	.	15µM
C=CCn1c(=O)c2c(nc3n2CCCN3Cc2ccccc2)n(C)c1=O	?	.	.	.
CCCN1CCN(CCCNC(=S)Nc2ccc3nc(N4CCN(CC)CC4)cc(C)c3c2)CC1	?	?	?	.
O=C(CCCN1C(=O)/C(=C/c2ccccc2Cl)SC1=S)NNC(=O)c1ccccc1Cl	.	.	-88	?
CCN(CC)CCN1C(=O)c2ccccc2NC1c1ccc(C)cc1 (centres undefined)	1.7µM	.	.	/
CCOC(=O)c1c(C)[nH]c(C(=O)OCC(=O)N2CCN(S(=O)(=O)c3ccc(C)cc3C)CC2)c1C	15µM	14µM	.	7.4µM
Cc1ccc(CC(CC(=O)Nc2cccc(C(F)(F)F)c2)C(=O)O)cc1 (centres undefined)	.	.	.	15µM
SMILES	Pf growth 48h	HCV inh	HCMV antiviral	Pf growth 96h
CCn1c2ccccc2c2cc(NC(=O)COC(=O)Cc3cn4ccsc4n3)ccc21	.	5.62µM	.	?
c1ccc(CC2CCN(c3ncnc4sccc34)CC2)cc1	.	3.98µM	-85.3	.
O=S(=O)(NCc1ccco1)N1CCCCCC1	.	.	-62	.
Cn1cc(-c2cc3c(Nc4ccc(OC(F)(F)F)cc4)nccc3[nH]2)cn1	/	/	-65.3	/
Cc1nc(-c2ccc(Cl)cc2)sc1CCNC(=O)C(=O)Nc1ccccc1C#N	/	/	.	/
CN(c1ccc(C(=O)N2CCN(Cc3ccc4c(c3)OCO4)CC2)cc1)S(=O)(=O)c1ccccc1	/	6.3µM	-101	?
COc1ccc(C2C=C(c3ccc(C)cc3)Nc3c(C(=O)Nc4ccccc4)cnn32)cc1 (centres undefined)	/	/	.	/
CN(C)CCCOc1ccc2c(c1)Sc1ccccc1CC2=O	.	10µM	.	.
COc1ccc(N2CCN(Cc3nc4c(c(=O)[nH]c(=O)n4C)n3Cc3ccccc3C)CC2)cc1	/	/	.	/
O=C([C@H]1[C@H](CO)[C@H]2Cn3c(cccc3=O)[C@@H]1N2C(=O)c1ccc(F)cc1)N1CCCCC1	/	/	.	/
O=C(NC1CCN(Cc2ccccc2)CC1)c1ccc(Cn2c(=O)c3ccccc3n(Cc3ccc(F)cc3)c2=O)cc1	/	/	.	/
COCCN(C(=O)COC(=O)c1c(-c2ccccc2)noc1C)c1c(N)n(Cc2ccccc2)c(=O)[nH]c1=O	?	?	.	12µM
COc1ccc(NC(=O)CCc2c(C)nc3c(-c4ccc(F)cc4)c(C)nn3c2C)c(OC)c1	/	/	.	/
O=C(NCCOc1ccc(Cl)cc1)c1cccc(S(=O)(=O)N2CCCC2)c1	?	16µM	-68	?
CCOC(=O)C1CCN(C(=O)Cn2c(=O)c3cccn3c3cccnc32)CC1	.	11µM	.	.
CSc1ccc(CCNC(=O)c2cc3cc4cc(C)ccc4nc3s2)cc1	/	/	.	/
CC(C)c1ccc2occ(CC(=O)Nc3ccccc3Cl)c2c1	/	/	.	/
CC(C)c1cc(C(=O)N2CCCC(N3CCN(c4ccc(F)cc4)CC3)C2)n(C)n1 (centres undefined)	?	?	-64	.

Bioassay records (PubChem)
